Assay results taken from PubChem BioAssay AID1159580 (chemical genetic matrix, 2015).
Several values for one entry are separate records, joined by “and”; a condition that tells them apart may be missing. Equal entries are not always repeated. Out of some 5,500 compounds screened, about 2,000 (36%) were called active. Not shown: some 18% with an inconclusive outcome. Rule as the data show it: active = normalized growth mostly below about 0.91 (no sharp cut-off); inconclusive = no clear call, values can overlap the other calls; inactive = mostly above about 0.92. Some of the results follow.

Assay: chemical genetic growth profiling, strain panel (AID 1159580);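 also: tested at 20 µM; growth read once vehicle control cultures reached saturation at 30 °C; 1 = growth at the plate median or of vehicle wells; lower values mean less growth of the strain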
Conditions: S. cerevisiae deletion strains, growth OD

Measured: normalized growth

C[C@]12CCC3c4ccc(O)cc4CCC3C1CC[C@@H]2OC(=O)CCC1CCCC1 (some centres undefined)
inactive: locus YAL021C, strain ccr4, stronger effect = lower value 1.03 | locus YAL026C, strain drs2, stronger effect = lower value 0.997 | locus YAL030W, strain snc1, stronger effect = lower value 1.01 | locus YBL061C, strain skt5, stronger effect = lower value 1 | locus YBR009C, strain hhf1, stronger effect = lower value 1 | locus YBR021W, strain FUR4, stronger effect = lower value 1.02 | locus YBR023C, strain chs3, stronger effect = lower value 1.03 | locus YBR171W, strain sec66, stronger effect = lower value 1.02 | locus YBR229C, strain ROT2, stronger effect = lower value 0.961 | locus YBR231C, strain swc5, stronger effect = lower value 0.98 | locus YBR279W, strain paf1, stronger effect = lower value 1 | locus YCL011C, strain gbp2, stronger effect = lower value 1.02 | locus YCL016C, strain dcc1, stronger effect = lower value 1.03 | locus YCL029C, strain bik1, stronger effect = lower value 1 | locus YCL061C, strain MRC1, stronger effect = lower value 1.01 | locus YCL069W, strain vba3, stronger effect = lower value 1.01 | locus YCR088W, strain abp1, stronger effect = lower value 1.01 | locus YDL005C, strain med2, stronger effect = lower value 1.01 | locus YDL035C, strain GPR1, stronger effect = lower value 0.959 | locus YDL040C, strain nat1, stronger effect = lower value 0.997 | locus YDL074C, strain BRE1, stronger effect = lower value 0.97 | locus YDL101C, strain DUN1, stronger effect = lower value 0.985 | locus YDL185W, strain tfp1, stronger effect = lower value 0.975 | locus YDL192W, strain arf1, stronger effect = lower value 1 | locus YDR001C, strain nth1, stronger effect = lower value 1 | locus YDR069C, strain doa4, stronger effect = lower value 0.989 | locus YDR101C, strain arx1, stronger effect = lower value 0.959 | locus YDR137W, strain rgp1, stronger effect = lower value 1.03 | locus YDR150W, strain NUM1, stronger effect = lower value 0.985 | locus YDR159W, strain sac3, stronger effect = lower value 0.982 | locus YDR162C, strain NBP2, stronger effect = lower value 0.944 | locus YDR195W, strain ref2 1 | locus YDR297W, strain sur2, stronger effect = lower value 1.01 | locus YDR318W, strain mcm21, stronger effect = lower value 1 | locus YDR334W, strain swr1, stronger effect = lower value 1.01 | locus YDR335W, strain msn5, stronger effect = lower value 1.02 | locus YDR388W, stronger effect = lower value 0.991 | locus YDR392W, strain spt3, stronger effect = lower value 0.944 | locus YDR502C, strain sam2, stronger effect = lower value 0.994 | locus YEL003W, strain gim4, stronger effect = lower value 0.988 | locus YEL037C, strain rad23, stronger effect = lower value 0.992 | locus YEL061C, strain CIN8 (second series), stronger effect = lower value 1.01 | locus YEL061C, strain CIN8, stronger effect = lower value 0.989 | locus YER015W, strain faa2, stronger effect = lower value 1 | locus YER016W, strain bim1, stronger effect = lower value 1.01 | locus YER110C, stronger effect = lower value 1.01 | locus YER111C, strain swi4, stronger effect = lower value 1.01 | locus YER155C, strain BEM2 (second series), stronger effect = lower value 1.01 | locus YER155C, strain BEM2, stronger effect = lower value 1 | locus YER167W, strain BCK2, stronger effect = lower value 1.01 | locus YFR010W, strain ubp6, stronger effect = lower value 1.01 | locus YGL078C, strain dbp3, stronger effect = lower value 0.998 | locus YGL086W, strain mad1, stronger effect = lower value 0.994 | locus YGL167C, strain pmr1, stronger effect = lower value 1.01 | locus YGL173C, strain kem1, stronger effect = lower value 1.02 | locus YGL227W, strain vid30, stronger effect = lower value 1.03 | locus YGL240W, strain doc1, stronger effect = lower value 1.05 | locus YGL248W, strain PDE1, stronger effect = lower value 0.99 | locus YGL253W, strain hxk2, stronger effect = lower value 1.01 | locus YGR135W, strain pre9, stronger effect = lower value 1.07 | locus YGR229C, strain SMI1, stronger effect = lower value 0.982 | locus YGR252W, strain gcn5, stronger effect = lower value 1.16 | locus YHR013C, strain ard1, stronger effect = lower value 1.03 | locus YHR027C, strain rpn1, stronger effect = lower value 0.995 | locus YHR030C, strain SLT2, stronger effect = lower value 0.99 and 1.03 | locus YHR079C, strain IRE1 (second series), stronger effect = lower value 0.996 | locus YHR079C, strain IRE1, stronger effect = lower value 1.04 | locus YHR094C, strain hxt1, stronger effect = lower value 0.997 | locus YHR129C, strain ARP1, stronger effect = lower value 0.992 | locus YHR142W, strain chs7, stronger effect = lower value 1.05 | locus YHR200W, strain rpn10, stronger effect = lower value 0.998 | locus YIL066C, strain RNR3, stronger effect = lower value 0.977 | locus YIL073C, strain SPO22, stronger effect = lower value 0.989 | locus YIL125W, strain kgd1, stronger effect = lower value 0.989 | locus YIR030C, strain dcg1, stronger effect = lower value 1.01 | locus YJL092W, strain hpr5, stronger effect = lower value 1.01 | locus YJL095W, strain BCK1 (second series), stronger effect = lower value 1.01 | locus YJL095W, strain BCK1, stronger effect = lower value 1.01 | locus YJL115W, strain asf1, stronger effect = lower value 1.01 | locus YJL129C, strain trk1, stronger effect = lower value 1.03 | locus YJL134W, strain LCB3, stronger effect = lower value 0.979 | locus YJL154C, strain vps35, stronger effect = lower value 1.01 | locus YJL164C, strain tpk1, stronger effect = lower value 0.996 | locus YJL166W, strain qcr8, stronger effect = lower value 1.02 | locus YJL168C, strain set2, stronger effect = lower value 0.995 | locus YJL187C, strain SWE1 (second series), stronger effect = lower value 0.976 | locus YJL187C, strain SWE1, stronger effect = lower value 1.01 | locus YJR043C, strain POL32, stronger effect = lower value 0.967 | locus YJR066W, strain TOR1, stronger effect = lower value 0.929
